USP2a block: inhibitors of human ubiquitin-specific protease USP2a. actives 0.01% (n = 330,000). O75604. AID 463254. Potency, µM (highest dose often 38.3 µM), without a hit: top-dose activity change, negative = inhibition, usual class: inhibitors. USP2 core, Ub-CHOP2 coupled fluorogenic reporter, 485/531;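 also: plate controls were DMSO wells for no effect and full inhibition by NEM control for full effect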
Target sequence (O75604 whole entry, looked up): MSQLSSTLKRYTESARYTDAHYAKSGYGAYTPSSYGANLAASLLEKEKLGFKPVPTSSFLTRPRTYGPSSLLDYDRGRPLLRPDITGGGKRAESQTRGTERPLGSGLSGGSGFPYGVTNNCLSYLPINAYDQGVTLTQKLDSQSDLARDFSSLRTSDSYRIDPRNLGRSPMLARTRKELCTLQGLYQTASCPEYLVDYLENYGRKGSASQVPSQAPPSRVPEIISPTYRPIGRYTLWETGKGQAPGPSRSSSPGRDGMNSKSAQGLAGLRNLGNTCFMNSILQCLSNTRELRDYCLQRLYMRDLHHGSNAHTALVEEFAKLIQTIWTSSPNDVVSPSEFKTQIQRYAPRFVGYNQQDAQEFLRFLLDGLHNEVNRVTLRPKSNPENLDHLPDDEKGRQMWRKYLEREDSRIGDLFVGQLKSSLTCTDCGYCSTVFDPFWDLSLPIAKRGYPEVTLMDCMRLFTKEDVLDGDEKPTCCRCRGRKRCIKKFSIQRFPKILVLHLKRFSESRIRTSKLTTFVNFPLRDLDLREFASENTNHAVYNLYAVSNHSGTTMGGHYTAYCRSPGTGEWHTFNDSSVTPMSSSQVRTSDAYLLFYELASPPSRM
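Cell-free coupled assay: 10nM USP2 core preincubated 30min RT with compound in Tris-HCl pH 8.0/CaCl2/CHAPS buffer, then 25nM Ub-CHOP2 and 25nM reporter substrate; fluorescence (Ex 485/Em 531) read after 60min RT, normalized to NEM inhibition, concentration-response curves fitted.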
PTAP TSG101 blk: blocks PTAP/TSG101 interaction to inhibit HIV-1 budding; Q99816; Fluorescence polarization, FITC-PTAP peptide / Tsg101 binding; Potency, µM (top dose mostly 115 µM), inactives show top-dose activity change, negative = inhibition, actives largely listed as inhibitors; 340,000 tested, under 10 active; AID 493005; active = well fitted inhibition curve with a large enough effect in the main read-out, with a control signal flat, not every such curve was filed as active; inconclusive = small, poorly fitted or top-dose-only effect, or effect the other way, or a change in a side signal; inactive = no such curve, though single readings can be large or run the other way; also: % of control where 0% means no effect
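Compounds were pin-transferred onto Tsg101 binding domain (10 uM final) in HEPES pH 7.5 buffer, then FITC-PTAP peptide was added at 50 nM final. After 20 min at RT, polarization reported peptide displacement across a qHTS concentration series.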
12-LOX inh: blocks human arachidonate 12S-lipoxygenase | P18054 | purified 12hLO, xylenol orange hydroperoxide absorbance | Potency, µM (doses to about 108 µM), for the others: at the highest dose activity change, negative = inhibition, most hits filed as inhibitors | actives 1.1% (n = 580,000); also: % is scaled to controls: 0 for no effect and ±100 for the full control effect
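Hydroperoxide product was detected by ferrous iron/xylenol orange as the 573 to 405 nm absorbance ratio. Arachidonic acid at 40 uM (final) was turned over for 30 min at room temperature by 150 nM human 12hLO, pH 7.0 Hepes buffer, after 15 min compound preincubation.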
Eya2 phos inh: blocks the phosphatase activity of human Eya2. actives 0.006% (n = 330,000). O00167. AID 488837. recombinant Eya2, OMFP fluorescence dephosphorylation (OMFP is methylfluorescein phosphate). Potency, µM (highest dose often 76.9 µM), inactives show top-dose activity, negative = inhibition, usual class: inhibitors; also: % is scaled to controls: 0 for no effect and ±100 for the full control effect
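Eya2 (0.2 uM) preincubated 10 min at ambient with compound, then OMFP substrate added at 50 uM; 10 min reaction in 50 mM HEPES pH 7.5, 50 mM NaCl, 5 uM MgCl2, 0.05% BSA, 1 mM DTT. Fluorescence read at Ex 485/Em 525 nm.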
The depositor's hits bear a star; ? = inconclusive; . = no result given; ! = repeats disagree; [ ] = another dose, or the depositor's remark. This is a sample that favours compounds with a hit; in the whole collection about 1.1% have one here. Unless noted, calls follow the shape of the dose curve; as a rule, active = well fitted curve in the direction sought with a large enough effect; inconclusive = small, poorly fitted or top-dose-only effect, or another doubt; inactive = no such curve, though single readings can be large; an effect the other way counts as inactive or inconclusive. Potency is read from the fitted curve at half-maximal effect.

SMILES	USP2a block	PTAP TSG101 blk	12-LOX inh	Eya2 phos inh
CC(=O)N1CCN(c2ccc(NC(=O)COc3c(C)cc(C)cc3Cl)cc2)CC1	.	.	13µM*	.
COc1ccccc1Nc1cc2cc(Br)ccc2c(=O)[nH]1	.	-2%	8.9µM*	.
CCc1ccc(-n2nc3cc(C)c(NC(=O)c4cccc5ccccc45)cc3n2)cc1	.	.	-21%	.
CCOC(=O)c1c(/N=C/c2cc(OC)cc([N+](=O)[O-])c2O)sc(C)c1C	2%	-5%	?	-5%
CCc1ccc(NC(=S)/N=C(\N)Nc2nc(C)c3cc(CC)ccc3n2)cc1	1%	0%	35µM*	16%
C=CCOC(=O)C1=C(C)NC(=S)NC1/C=C/c1ccccc1 (stereo unspecified)	-1%	-9%	-26%	8%
COc1ccc(C(=O)N2CCC3(CC2)NC(=O)N(c2ccc(F)cc2)N3)cc1F	.	.	2µM*	.
CC(=C1SC(=S)NC1=O)c1ccc(Cl)c(O)c1	.	.	28µM*	.
N#Cc1nc(/C=C/c2cccs2)oc1NC1CC1	.	.	25µM*	.
Cn1cccc1CN1CCCC(C(=O)NCc2ccccc2)CCNC(=O)CC1 (stereo unspecified)	.	.	47%	.
O=C(CCN1CCN(c2cnccn2)CC1)Nc1ccccc1F	.	.	-18%	.
S=C(NCCSc1ccc(Cl)cc1)Nc1ccc(Nc2ccccc2)cc1	.	.	35µM*	.
CNC(=O)CCn1ncc2cc(OCc3ccccc3-c3ccc(OC)cc3)ccc21	.	.	-3%[176 µM]	.
Fc1cccc(Cl)c1CSc1nc(CN2CCOCC2)nc2ccccc12	.	.	11%	.
O=C(Nc1ccc2oc(-c3cccnc3)nc2c1)c1ccccc1Cl	.	.	5%	.
Oc1c(Br)cc(Br)cc1C=Nc1ccc(F)c(Cl)c1	.	.	4.5µM*	.
CCC(=O)Nc1nc(CC(=O)Nc2ccccc2OC)cs1	-1%	-3%	9%	3%
CN(c1ccc(-c2csc(NC3CCCC3)n2)cc1)S(C)(=O)=O	.	.	16µM*	.
COc1ccccc1-c1cc(C(=O)O)c2cc(C)cc(C)c2n1	.	.	28µM*	.
Cc1ccc(/C(O)=C2\C(=O)C(=O)N(CC(C)O)C2c2cccc(F)c2)cc1 (stereo unspecified)	2%	-2%	18µM*	-39%
CC(C)CCNC(=S)NCc1ccco1	.	.	32µM*	.
COc1cccc(C2NC(=S)NC3=C2CCc2ccccc23)c1 (stereo unspecified)	-1%	0%	?	-3%
COc1ccccc1NC(=O)Cc1csc(NC(=S)Nc2ccc(C)cc2)n1	-1%	-10%	10µM*	0%
O=C(Nc1ccccc1C(=O)O)c1cccc(S(=O)(=O)Nc2ccc(Br)cc2)c1	2%	-3%	16µM*	-3%
Cc1c(C(=O)NNC(=O)c2csc(N3CCOCC3)n2)oc2ccc(Br)cc12	.	.	40µM*	.
SMILES	USP2a block	PTAP TSG101 blk	12-LOX inh	Eya2 phos inh
S=c1[nH]c(-c2ccccc2)cs1	3%	0%	2µM*	8%
CCC(C)NC(=O)Cn1c(=O)c2c(C(=O)OC)cc(C)nc2n(-c2ccccc2)c1=O (stereo unspecified)	.	.	4%	.
COc1ccc(NC(=O)CSC2=C(C#N)C(c3ccco3)C3=C(CCCC3=O)N2)c(OC)c1 (stereo unspecified)	1%	-12%	18µM*	-1%
O=c1[nH]nc(-c2ccco2)c2c1Nc1nnnn1C2c1ccccc1Cl (stereo unspecified)	.	.	-4%	.
CC1=C(C#N)C(=O)NC(=O)/C1=C\c1ccc(-c2ccc(C)cc2[N+](=O)[O-])o1	1%	-5%	11µM*	-23%
O=C(CCC(=O)c1cccs1)NCCC(=O)Nc1ccc(F)c(Cl)c1	.	.	50µM*	.
O=[N+]([O-])c1cc(Br)c(O)c(/C=N/Nc2nnnn2-c2cccc3ccccc23)c1	2%	-6%	11µM*	-3%
C/C(=N\Nc1ccccc1Br)c1ccc(-c2ccccc2)cc1	.	.	0.71µM*	.
CCOC(=O)C1=C(C)C(c2cccc(Oc3ccccc3)c2)NC(=S)N1 (stereo unspecified)	-2%	-5%	40µM*	0%
CCc1ccc(CNC(=O)c2cc3cn(C4CCCC4)cc3s2)cc1	.	.	4.5µM*	.
COc1cccc(/C(O)=C2\C(=O)C(=O)N(c3ccccn3)C2c2cccc(Br)c2)c1 (stereo unspecified)	.	.	35µM*	.
COc1cccc(CN2CCC3(Cc4ccccc4NC3=O)C2)c1 (stereo unspecified)	.	.	40µM*	.
Cc1ccc2[nH]c(-c3ccc(Cl)cc3)c(C#N)c2c1	.	.	-10%	.
O=C(NCC(c1cccs1)N1CCCCCC1)c1cc(=O)c2ccc(Br)cc2o1 (stereo unspecified)	.	.	-16%	.
Cc1cccc(NC(=O)CCN2CCN(C/C=C/c3ccccc3)CC2)c1	1%	0%	12%	0%
C#CCOCCOCCOCCNc1nc(N2CCN(C(=O)Cn3cc(CCCN=C(N)N)nn3)CC2)nc(N2CCN(C(=O)[C@H](C)n3cc(CCCN=C(N)N)nn3)CC2)n1	2%	-6%	?	17%
CCN(CC)c1ccc(C(=C2C=CC(=[N+](CC)CC)C=C2)c2ccc(N(CC)CC)cc2)cc1	.	1%	-62%	.
COc1ccc(NC(=S)Nc2ccc3nsnc3c2)cc1	4%	-9%	7.9µM*	3%
COc1ncccc1CN1CCCn2nc(C)c(-c3ccccc3C(C)C)c21	.	.	-28%[176 µM]	.
Cc1ccc2c(C(=O)O)cc(-c3ccccc3)nc2c1C	.	.	-14%	.
CCn1cc(S(=O)(=O)Nc2cc(F)ccc2F)cn1	.	.	-21%	.
Cc1ccc(C(=O)N/C(=C\c2cccnc2)c2nc3ccccc3[nH]2)cc1	0%	0%	13%	-3%
COc1cccc(Nc2ncc(-c3ccccc3)c3c2OCC3)c1	.	.	52%[176 µM]	.
COc1ccc(C2(c3ccc(O)cc3O)CC(c3ccccc3Cl)NC(=S)N2)cc1 (stereo unspecified)	-2%	-8%	18µM*	-2%
O=C(CSc1ccc2c(c1)OCCCO2)Nc1cccc2ccccc12	.	.	16µM*	.
SMILES	USP2a block	PTAP TSG101 blk	12-LOX inh	Eya2 phos inh
Cc1ccc(CN2CCCn3nc(C)c(-c4ccccc4-c4ccccc4)c32)o1	.	.	53%[176 µM]	.
COc1ccc(/C=N/NC(=S)Nc2ccccc2)cc1	-7%	-10%	50µM*	-7%
O=C(c1ccc(CNc2nccc(-c3cccnc3)n2)cc1)N1CCCCC1	.	.	31%	.
O=C(c1ccc2ncccc2c1)N1CCCN(c2cc(-c3ccc(Cl)cc3)[nH]n2)CC1	.	.	20%	.
CN(C)Cc1cc(C(C)(C)C)c(O)c(C(C)(C)C)c1	1%	-4%	0%	7%
Cc1ccc(NC(=O)N/C=C/c2ccco2)cc1C	3%	-1%	28µM*	2%
CC(C)(C)C(=O)NC(=S)Nc1ccc(S(=O)(=O)Nc2nccs2)cc1	2%	-1%	45µM*	1%
CCN1c2cc(C(=O)Nc3ccc(F)c(Cl)c3)ccc2C(=O)N2CCCCCC21 (stereo unspecified)	.	.	2%	.
CCc1c(C)sc(NC(=O)c2ccncc2)c1C#N	.	.	0%	.
CC[N+](C)(CC)CC(C[N+](C)(CC)CC)OCc1ccccc1	.	.	14µM*	.

Screening data from PubChem BioAssay.
